Most compounds without a hit are left out; they make up all but 3.5% or so of the library.
GPR151 activ – human GPR151 activation | PathHunter beta-arrestin GPR151 cells, luminescence | AID 1508602 | activation, % at 11.2 µM | hit rate 1% among 650,000; in the data active = activation above about 4.9%;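 note: 0% = median of compound wells and 100% = cells with positive control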
MITF inh – human MITF inhibition, primary screen | O75030 | AlphaScreen MITF homodimerization, bead proximity signal | inhibition, % at 2.6 µM | hit rate 0.91% among 650,000 | AID 1259374; in the data active = inhibition above about 50%;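 note: 0% = vehicle wells with protein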
TEAD-YAP inh – TEAD-YAP interaction inhibition. HEK-TIYL cells, TEAD-Gal4/YAP UAS-luciferase luminescence. inhibition, % at 9.12 µM. hit rate 1.4% among 640,000; in the data active = inhibition above about 32%;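 note: 0% = median of test compound wells and 100% = reference inhibitor wells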
FBW7 act – activators of human E3 ligase FBW7. Q969H0. AlphaScreen FBW7–phospho-cyclin E peptide binding, activator screen. normalized activity (activation), % at 26.1 µM. hit rate 0.13% among 650,000. AID 1259310; in the data active = normalized activity above about 1.9%;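 note: purified mutant Fbw7 with reduced substrate affinity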
GPR151 confirm – human GPR151 activation, confirmation screen; AID 1508609; activation, % at 11.2 µM; shares compounds with GPR151 activ; 6,700 tested, under 10 active; GPR151 PathHunter beta-arrestin cells, luminescence, 90 min; % of EA-reagent control over plate median;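 active = mean percent activation across replicates above the confirmation screen cutoff of 4.91%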
GPR119 counter – activates human GPR119 in a GPR151 counter-screen. GPR119 PathHunter beta-arrestin cells, luminescence, 90 min; 0 = compound-well median, 100 = enzyme-acceptor control. shares compounds with GPR151 activ. activation, % at 11.2 µM. hit rate 0.3% among 6,700. AID 1508611;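 active = mean percent activation in the counterscreen above 29.09%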;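 note: counterscreen on off-target GPR119 to flag nonselective hits from the GPR151 activator screen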
* marks the source's active call; other numbers are inactive results; nt = no result shown.

SMILES | GPR151 activ | MITF inh | TEAD-YAP inh | FBW7 act | GPR151 confirm | GPR119 counter
O=C1Nc2ccccc2N(O)N1c1cccc(Br)c1 | 7.7* | 6 | -3 | 0 | 0 | 3
COc1ccc(C(=O)C2CCN(S(=O)(=O)c3ccc(Cl)cc3)CC2)cc1 | -1 | 26 | -8 | 1 | nt | nt
Cc1ccc(-c2cc(C(=O)Nc3cccnc3)c3cc(Br)ccc3n2)o1 | 6.5* | -5 | -2 | 0 | -1 | -11
Cc1cc2oc(C(=O)NCCc3ccc(S(N)(=O)=O)cc3)c(C)c2cc1C | 10.0* | 9 | 10 | 0 | 1 | -3
O=C(CCC(=O)Nc1ccc(I)cc1)N/N=C/c1ccc(F)cc1 | 6.6* | 5 | 1 | 0 | -1 | -14
CC(=O)Nc1ccc(NC(=O)C(C)Oc2cccc(C)c2)cc1 (centres undefined) | 0 | 12 | 1 | 0 | nt | nt
CC(=O)c1c(C)oc2ccc(NS(=O)(=O)c3ccc4c5c(cccc35)C(=O)N4)cc12 | 0 | -12 | -6 | 0 | nt | nt
CC(C#N)Sc1nnc2ccccn12 (centres undefined) | 0 | -6 | -1 | 0 | nt | nt
CCOc1ccc(/C=N/NC(=O)C(O)c2ccccc2)c(O)c1 (centres undefined) | 5.8* | 9 | -6 | 0 | 1 | 6
CCOC(=O)N1CCN(c2cc(N3CCCC3)c(F)cc2[N+](=O)[O-])CC1 | -2 | 7 | 11 | 0 | nt | nt
Clc1ccc(Cn2cc(/C=N/n3cnnc3)c3ccccc32)cc1 | 6.2* | 1 | 10 | 0 | 0 | -2
COc1cc(C(=O)Nc2cc(=O)n(C)c(=O)n2C)cc(OC)c1OC | 5.7* | -5 | -2 | 0 | 0 | 0
CCOC(=O)N1CCN(c2cc(N3CCN(C)CC3)c(F)cc2[N+](=O)[O-])CC1 | 8.3* | 19 | 5 | 0 | 0 | -2
CCN(CC)CCCOc1ccccc1[N+](=O)[O-] | 0 | 5 | -12 | 0 | nt | nt
CC(=O)c1ccc(N2CCN(C(=S)Nc3cccc([N+](=O)[O-])c3)CC2)cc1 | 5.2* | 1 | -12 | 0 | 0 | 0
C=CSc1sc(Cl)c(N2CCOCC2)c1[N+](=O)[O-] | -1 | 23 | 5 | 0 | nt | nt
O=C(Nc1ccccc1O)c1ccc(N2C(=O)C3C4C=CC(C4)C3C2=O)cc1 (centres undefined) | 1 | -2 | -126 | 0 | nt | nt
O=C(CSc1nc(Nc2ccc(F)c(F)c2)c2ccccc2n1)c1ccc(F)cc1 | 5.1* | 5 | 13 | 0 | -1 | 0
Fc1ccc(Cn2cc(/C=N/n3cnnc3)c3ccccc32)cc1 | -2 | 18 | -2 | 1 | nt | nt
Cc1nc2ccccc2nc1CN1CCC2(CC1)CC2C(=O)N(C)Cc1cscn1 (centres undefined) | 0 | 16 | 7 | 0 | nt | nt
Cc1c(Cl)cccc1NC(=O)c1ccc(N2C(=O)c3ccccc3C2=O)cc1 | 7.0* | -6 | -8 | 0 | 1 | 3
O=C(NCc1ccc(Cl)cc1Cl)c1ccccn1 | 7.8* | 2 | 2 | 0 | 0 | 3
O=C1NC(c2ccccc2)=NC1(NS(=O)(=O)c1ccc(Cl)cc1)C(F)(F)F (centres undefined) | 6.9* | 9 | -2 | 0 | 0 | 3
C[C@H]1O[C@@H](O[C@H]2[C@@H](O)C[C@H](O[C@H]3[C@@H](O)C[C@H](O[C@H]4CCC5(C)[C@H](CC[C@@H]6[C@@H]5C[C@@H](O)C5(C)C(C7=CC(=O)OC7)CCC65O)C4)O[C@@H]3C)O[C@@H]2C)C[C@H](O)[C@@H]1O (some centres undefined) | 5.0* | -7 | nt | 0 | 0 | 98*
COCCN1C(=S)NC2CC1(C)Oc1ccccc12 (centres undefined) | 6.1* | -10 | -7 | 0 | 0 | -10
SMILES | GPR151 activ | MITF inh | TEAD-YAP inh | FBW7 act | GPR151 confirm | GPR119 counter
CN(C)c1cccc(Nc2cc(Nc3ccc(N4CCOCC4)cc3)ncn2)c1 | 5.2* | 1 | -9 | 0 | 0 | 18
COc1ccc(S(=O)(=O)N(CC(N)=O)c2ccccc2)cc1OC | 1 | -5 | 5 | 0 | nt | nt
CC(=O)Nc1ccccc1NC(=O)C(C)Oc1cccc(C)c1 (centres undefined) | 27* | 5 | -1 | 0 | -1 | -13
CCOc1ccc(NC(=O)C2CCC(CNS(C)(=O)=O)CC2)cc1 (centres undefined) | 3 | 3 | -2 | 0 | nt | nt
Cc1ccc2c(c1)NC(=O)c1cc(NC(=O)C3CCCC3)ccc1O2 | -1 | 6 | 6 | 0 | nt | nt
CCN(CC)C(=O)C1CCCN(c2nc(Nc3cc(OC)c(OC)c(OC)c3)nc(N(CC)CC)n2)C1 (centres undefined) | 14* | -2 | -7 | 0 | 0 | -3
